Test in all cases: NCI-60 one-dose screen, 48 h (100 = growth as untreated, 0 = no growth, -100 = all killed)
Common to all, as to settings: 10 µM unless noted

In assay [1] the test system is SK-MEL-2 melanoma.
For assay [2], the system named is EKVX NSCLC.
The test system of assay [3] is SN12C renal.
Assay [4] concerns UO-31 renal.
Assay [5] relates to ACHN renal.
Assay [6] concerns CAKI-1 renal.
For assay [7], the system named is A498 renal.
Assay [8] deals with CCRF-CEM leukemia.
The subject of assay [9] is MOLT-4 leukemia.

SMILES strings stand for the structures. The panel holds about 83,000 compounds, 20% with a hit somewhere; the sample as a whole holds those more often.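 Step 1: grow cells in 96-well plates. Step 2: add test compound at a single concentration. Step 3: incubate 48 h. Step 4: record percent growth.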 Active and inactive are the calls of the source. Rule for the calls: active = growth percent below 10; inactive = the rest.

Data on 24 compounds can be found in PubChem BioAssay (NCI).

Turning to `CNc1ccc(N)cc1`, the growth is 120% (inactive) in assay [1]; 93.7% (inactive) in [2]; 110% (inactive) in assay [3]; 98.2% (inactive) in assay [4]; 92.8% (inactive) in assay [5]; 91.4% (inactive) in [6]. Besides, the growth in [7] is 120% (inactive); in assay [8], 87.6% (inactive); in assay [9], 97.6% (inactive).
In the case of `CCC(c1cccc(O)c1)C(CC)c1cccc(O)c1` (stereo not drawn), the growth in assay [1] is 71.8% (inactive); in assay [2], 64.1% (inactive); in [3], 68.5% (inactive); in assay [4], 64.1% (inactive); in [5] it was 75.1% (inactive); in assay [6], 66.4% (inactive). The growth in [7] is 70.8% (inactive); in [8], 49.8% (inactive); in assay [9], 33.7% (inactive).
As for `Cc1ccc2nc(C[n+]3ccc4ccccc4c3)ccc2c1`, the growth was 78.8% (inactive) in [1]; 72.2% (inactive) in assay [2]; 39.3% (inactive) in assay [3]; 85.7% (inactive) in assay [4]; 101% (inactive) in assay [5]; 98.3% (inactive) in [6]. In addition, the growth in [7] was 81% (inactive); in [8] it was 52.6% (inactive); in assay [9], 71.9% (inactive).
Turning to `Cc1ccc(N=C=C(c2ccccc2)c2ccccc2)cc1`, the growth is 97.5% (inactive) in assay [1]; 90.6% (inactive) in assay [2]; 79.2% (inactive) in assay [3]; 80.3% (inactive) in assay [4]; 102% (inactive) in assay [5]; 81.6% (inactive) in [6]. The growth in [7] is 126% (inactive); in assay [8] it was 1.63% (active); in [9] it was -1.03% (active).
With `O=C1N[C@H]2[C@H](CS[C@H]2CCCCC(=O)N(CCP(c2ccccc2)c2ccccc2)CCP(c2ccccc2)c2ccccc2)N1`, the growth was 81.3% (inactive) in assay [1]; 75.3% (inactive) in [2]; 94.4% (inactive) in [3]; 77.3% (inactive) in assay [4]; 95.7% (inactive) in assay [5]; 99.2% (inactive) in [6]. The growth is 94.2% (inactive) in assay [7], 62.7% (inactive) in assay [8] and 82.8% (inactive) in assay [9].
Turning to `CCCCCC(CCCCC)C(=O)O`, the growth in [1] was 99.2% (inactive); in [2] it was 116% (inactive); in assay [3], 98.8% (inactive); in assay [4] it was 87.6% (inactive); in [5] it was 109% (inactive); in assay [6], 119% (inactive). For the same compound, the growth is 103% (inactive) in [7], 83.8% (inactive) in assay [8] and 96.1% (inactive) in assay [9].
On to `NC(=S)N/N=C\c1nccc2c(C(F)(F)C(F)(F)C(F)(F)F)cccc12`, for which the growth in assay [1] was 7.18% (active); in assay [2] it was 11.8% (inactive); in assay [3], 15.6% (inactive); in [4] it was -31.9% (active); in assay [5], -0.888% (active); in [6] it was -5.07% (active). The growth in assay [8] was -8.14% (active); in assay [9], -30.9% (active).
Take `Cc1ccc2nc(-[n+]3cc4ccccc4cc3C)ccc2c1`: the growth in assay [1] was 39.5% (inactive); in assay [2], 62% (inactive); in [3], 13.2% (inactive); in assay [4] it was 88.8% (inactive); in assay [6] it was 103% (inactive); in assay [7], 52.5% (inactive). For the same compound, the growth in assay [8] is 40% (inactive); in [9], 44.7% (inactive).
With `COc1ccc2nc3cc(Cl)ccc3c(NCCNc3c4ccc(Cl)cc4nc4ccc(OC)cc34)c2c1`, the growth is -73.1% (active) in assay [1]; -83.5% (active) in assay [2]; -89.6% (active) in assay [3]; -90.3% (active) in assay [4]; -94.7% (active) in assay [5]; -79.8% (active) in assay [6]. For the same compound, the growth is 22.2% (inactive) in assay [7], -10.9% (active) in assay [8] and -76% (active) in [9].
Take `CCOC(=O)/C=C/c1ccc([N+](=O)[O-])o1`: the growth in assay [1] is 85.3% (inactive); in [2], 107% (inactive); in assay [3], 85.5% (inactive); in [4], 38.5% (inactive); in assay [5] it was 9.88% (active); in [6], 9% (active). For the same compound, the growth was 102% (inactive) in assay [7], 7.26% (active) in [8] and -3.02% (active) in [9].
`Nc1nc(N)c2c(ccc3c2ccn3Cc2cccc([N+](=O)[O-])c2)n1`: the growth in assay [1] was -92% (active); in assay [2] it was -93.8% (active); in [3], -83.6% (active); in [4] it was -95.5% (active); in assay [5], -97% (active); in [6], -96.1% (active). For the same compound, the growth in assay [7] is -89.5% (active); in assay [8] it was 24% (inactive); in assay [9] it was 46.2% (inactive).
In the case of `C[n+]1c(/C=C/c2ccc([N+](=O)[O-])cc2)ccc2ccccc21`, the growth is 103% (inactive) in assay [1]; 62.8% (inactive) in assay [2]; 102% (inactive) in assay [3]; 63.3% (inactive) in assay [4]; 116% (inactive) in assay [5]; 81.3% (inactive) in assay [6]. In addition, the growth is 92.4% (inactive) in assay [7], 112% (inactive) in assay [8] and 90.7% (inactive) in assay [9].
For `N#CSCC(=O)c1ccc(Cl)cc1`, the growth in assay [1] was 80.8% (inactive); in assay [2], 82.6% (inactive); in assay [3] it was 33.6% (inactive); in [4] it was 28.3% (inactive); in [5], 52% (inactive); in assay [6], 31.8% (inactive). The growth was 83.7% (inactive) in [7], 52.5% (inactive) in assay [8] and 65.4% (inactive) in [9].
As to `O=[N+]([O-])c1ccc(N=Nc2ccc(O)cc2O)cc1`, the growth in [1] was 43.1% (inactive); in [2], 58.8% (inactive); in assay [3] it was 67.2% (inactive); in [4], 58.5% (inactive); in assay [5], 55.5% (inactive); in assay [6], 56% (inactive). In addition, the results for the growth in [7], in [8] and in [9] were 13.8% (inactive), 33.2% (inactive) and 36.7% (inactive), respectively.
For `COC(=O)[C@@]12OC[C@]34[C@H]([C@@H](O)[C@@H]1O)[C@@]1(C)[C@H](O)C(=O)C=C(C)[C@@H]1C[C@H]3OC(=O)C(OC(C)=O)[C@@H]24` (stereo partly drawn), the growth is -49.5% (active) in assay [1]; -43.6% (active) in [2]; -17.5% (active) in assay [3]; -35.1% (active) in [4]; -39.2% (active) in assay [5]; -35.9% (active) in assay [6]. Further, the growth in [7] was -49.4% (active); in assay [9], -41.6% (active).
For `CCOC(=O)/C(=C\c1ccc(-c2ccccc2)cc1)C(C)=O`, the growth was 104% (inactive) in assay [1]; 99.2% (inactive) in [2]; 89.9% (inactive) in assay [3]; 82.7% (inactive) in assay [4]; 104% (inactive) in [5]; 98.7% (inactive) in assay [6]. The growth in assay [7] was 92.2% (inactive); in assay [8], 107% (inactive); in [9], 107% (inactive).
Take `O=C1C=CC(=O)N1C1c2ccccc2-c2ccccc21`: the growth in assay [1] was 100% (inactive); in assay [2], 105% (inactive); in assay [3] it was 94.2% (inactive); in assay [4] it was 75.5% (inactive); in assay [6], 55.7% (inactive); in assay [7], 93.8% (inactive). Moreover, the growth was 30.4% (inactive) in [8] and 33.8% (inactive) in assay [9].
As for `C=C(Cl)C(=NC(C)(C)C)Nc1ccccc1C`, the growth in [1] was 139% (inactive); in assay [2], 90.4% (inactive); in assay [3], 83.5% (inactive); in assay [4] it was 80.7% (inactive); in assay [6], 104% (inactive); in [7] it was 105% (inactive). Moreover, the growth in assay [8] is 98.1% (inactive); in [9] it was 72.2% (inactive).
For `CC1(C)CC([P+](c2ccccc2)(c2ccccc2)c2ccccc2)=NN1`, the growth in assay [1] was -19.2% (active); in assay [2], 67.4% (inactive); in assay [3], 30.4% (inactive); in assay [4], 67.8% (inactive); in assay [5] it was 88.1% (inactive); in assay [6] it was 90.1% (inactive). Further, the growth in assay [7] is 92% (inactive); in [8], 41.3% (inactive); in assay [9], 21% (inactive).
Turning to `O=C(Nc1cccc(Br)c1)Oc1ccc(Cl)c2cccnc12`, the growth is 17% [100 µM] (inactive) in [1]; -18.3% [100 µM] (active) in assay [2]; 44.7% [100 µM] (inactive) in [3]; 13.9% [100 µM] (inactive) in assay [4]; 47% [100 µM] (inactive) in assay [6]; 96.1% [100 µM] (inactive) in assay [7]. Besides, the growth in assay [8] is 10.7% [100 µM] (inactive); in assay [9], 2% [100 µM] (active).
Turning to `O=C(Nc1ccccc1)c1cc(Cl)ccc1O`, the growth in [1] was -6.3% (active); in assay [2], 88.2% (inactive); in assay [3], 61.8% (inactive); in assay [4], 49.7% (inactive); in [6], 49.6% (inactive); in assay [7], -4.6% (active). The growth is 68% (inactive) in assay [8] and 77.2% (inactive) in assay [9].
Take `N#CSCc1ccc(CSC#N)c(Cl)c1`: the growth in assay [1] is 86.2% (inactive); in [2], 90.9% (inactive); in [3] it was 50.5% (inactive); in [4], 36.7% (inactive); in [5] it was 56.5% (inactive); in [6], 41.7% (inactive). Further, the values for the growth in assay [7], in assay [8] and in assay [9] were 91.9% (inactive), 19.3% (inactive) and 28.9% (inactive), respectively.
With `CC1OC2CC(=O)OC2C2=C1C(=O)c1c(O)cccc1C2=O` (stereo not drawn), the growth in assay [1] is -61.2% (active); in [2] it was -53.3% (active); in assay [3], -94.9% (active); in [4], -90.7% (active); in assay [5] it was -97.4% (active); in assay [6] it was -82.5% (active). For the same compound, the growth is 0.534% (active) in [8] and -7.62% (active) in assay [9].
Turning to `O=C(O)c1ccc2c3c(ncnc13)-c1ccccc1C2=O`, the growth was 88.4% (inactive) in assay [1]; 103% (inactive) in assay [2]; 48.7% (inactive) in [3]; 62.7% (inactive) in [4]; 73.8% (inactive) in assay [5]; 111% (inactive) in assay [6]. For the same compound, the growth was -2.38% (active) in assay [7], 77.9% (inactive) in assay [8] and 96.3% (inactive) in assay [9].
